Screens (PubChem)
Hits are enriched below; roughly 5.9% of the tested compounds scored in any of these assays.
ATXN viability – Viability Counterscreen for Primary qHTS for Inhibitors of ATXN expression; S2 cells (HEK-293 line with an ATXN2-luciferase reporter) viability, CellTiter-Fluor protease fluorescence, 24 h; Potency, µM (top dose mostly 56.7 µM), hits mostly cytotoxic; hit rate 0.49% among 400,000; AID 651635, 2014; also: nearly all actives have a fitted effect of over 40% in size
ATXN2 expr inh – Primary qHTS for Inhibitors of ATXN expression | HEK-293 ATXN2-luciferase reporter, luminescence, 24 h | AID 1745845, 2022 | hit rate 0.72% among 360,000 | Potency, µM (highest dose often 57 µM), most hits filed as inhibitors; also: nearly all actives have a fitted effect of over 55% in size
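qHTS (up to 57 uM final) was run with 24 h compound exposure of reporter cells at 37 °C. Each well was multiplexed: SteadyGlo luminescence measured ATXN2-luciferase expression after a fluorogenic Gly-Phe-AFC viability readout (25 uM final).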
TGFb inhibitor – qHTS for Inhibitors of TGF-b | HepG2 CAGA-GFP TGF-b/SMAD3 reporter, GFP fluorescence, 18 h; TGF-beta stimulated, 500 pg/mL final | hit rate 1.2% among 410,000 | Potency, µM (top dose mostly 46.1 µM), hits mostly inhibitors | AID 588855, 2011; also: nearly all actives have a fitted effect of over 65% in size
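GFP signal (ex488/em500-530) from TGF-beta-stimulated HEPG2 CAGA-GFP cells, 500 pg/mL final, 18 h at 37 degrees C in DMEM plus 1% FBS, normalized to unstimulated and DMSO-stimulated controls.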
KB-V1 MDR tox – qHTS assay for MDR1-selective chemotherapeutics: Primary screen using the drug-selected MDR subline cells KB-V1; KB-V1 MDR cells viability, CellTiter-Glo, 72 h; Potency, µM (highest dose often 46.1 µM), hits mostly cytotoxic; hit rate 3.4% among 400,000; AID 1347076, 2019; also: nearly all actives have a fitted effect of over 60% in size
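In this primary screen, KB-V1 cells overexpressing P-gp are incubated with library compounds (lowest to highest concentration) for 72 h at 37 degrees C before a luminescent ATP viability read.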
KB-3-1 tox – qHTS assay for MDR1-selective chemotherapeutics: Primary screen using the parental adenocarcinoma cell KB-3-1. KB-3-1 viability, CellTiter-Glo ATP luminescence, 72 h. Potency, µM (doses to about 46.1 µM), hits mostly cytotoxic. hit rate 1.4% among 400,000; also: nearly all actives have a fitted effect of over 60% in size
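72 h, 37 °C compound treatment of KB-3-1 parental cells; CellTiter-Glo added, 10 min, luminescence read. Data corrected against DMSO-only plates and normalized before curve fitting.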
HepG2 tox – qHTS for Inhibitors of TGF-b: Cytotox Counterscreen | Potency, µM (top dose mostly 46.1 µM), most hits filed as cytotoxic | HepG2 CAGA-GFP viability, ATP luminescence, 18 h | hit rate 0.76% among 410,000 | AID 588856, 2011
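CellTiter-Glo luminescence gave cytotoxicity after 18 hours at 37 degrees C. The cells were HepG2 CAGA-GFP in 1% FBS DMEM, stimulated with 500 pg/mL TGF-beta after compound addition. %Activity was normalised to no-cell wells (complete cell-killing) and DMSO (no toxicity), and curves were fitted and classified.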
A number is an active result; – = inactive; ? = inconclusive; · = no result shown; ! = not confirmed by another sample. Calls follow the shape of the dose curve; as a rule, active = well fitted curve in the direction sought with a large enough effect; inconclusive = small, poorly fitted or top-dose-only effect, or another doubt; inactive = no such curve, though single readings can be large; an effect the other way counts as inactive or inconclusive.

SMILES	ATXN viability	ATXN2 expr inh	TGFb inhibitor	KB-V1 MDR tox	KB-3-1 tox	HepG2 tox
O=C(c1cc(C(=O)NCc2ccccc2)c(=O)n(Cc2ccccc2)c1)c1cc(Br)ccc1O	–	–	?	2.3µM	?	–
O=C1NC(=O)N(c2ccccc2)C(=O)/C1=C/c1ccc(Sc2ccccc2)o1	?	25.1µM	–	–	–	–
COC(=O)C1=C(c2ccc(OCc3ccccc3)cc2)C[C@@H]2CC[C@H]1N2C(=O)NCCCCc1ccccc1	–	–	–	?	?	–
C=C1C/C(=C/C)C(=O)O[C@@H]2CCN3CC=C(COC(=O)[C@]1(C)O)[C@@H]23	·	·	–	·	·	–
COC(=O)c1nc(-c2ccc3c(n2)C(=O)C(N)=C(OC)C3=O)c(N)c(-c2ccc(OC)c(OC)c2O)c1C	?	?	?	10µM	?	–
CCCCCSc1cc(OC)c(CCNC)cc1OC	–	–	?	–	–	10µM
CCOc1ccc(-c2cc(C)[n+](CCc3ccc(OC)c(OC)c3)c(-c3ccc(OCC)cc3)c2)cc1	?	?	?	–	5.8µM	–
CCN1/C(=C\C=C\C2=[N+](CC)c3ccccc3C2(C)C)C(C)(C)c2ccccc21	2.82µM	?	?	20.6µM	?	–
O=C(Oc1ccc([N+](=O)[O-])cc1)N1CCN(/[N+]([O-])=N/Oc2ccc([N+](=O)[O-])cc2[N+](=O)[O-])CC1	·	·	?	·	·	–
O=c1[nH]c(=O)n(-c2ccccc2)c(O)c1/C=C1/C(c2ccccc2)=Nc2ccccc21	–	–	–	2.9µM	3.3µM	–
CCN1c2nc3ccccn3c(=O)c2CC2(C(=O)N(C)C(=O)N(C)C2=O)C1C (stereo unspecified)	–	–	–	16.4µM	–	–
CCCC(=O)Nc1cc(C(=O)N2CCC3(CC2)OCCO3)ccc1S(=O)(=O)c1ccc(C)cc1	–	–	–	10µM	–	–
Cc1ccc(C(O)P(=O)(OCCC(C)C)c2ccc(N(C)C)cc2)cc1 (stereo unspecified)	–	–	?	–	–	–
CCOC(=O)c1c(-n2c(C)cc(C=C3C(=O)NC(=S)NC3=O)c2C)sc2c1CCCC2	22.4µM	20µM	?	–	?	–
CC(=O)c1ccc2c(c1)N(CCCN(C)C)c1ccccc1S2	?	?	–	?	–	–
CCCCCCCSc1cc(OC)c(CCNC)cc1OC	?	?	?	18.4µM	?	–
C[C@]12C[C@H]3S[C@H]3C[C@@H]1CC[C@@H]1[C@@H]2CC[C@]2(C)[C@@H](O)CC[C@@H]12	–	·	·	·	·	·
CC(=O)[C@@]1(O)CC[C@H]2[C@@H]3CCC4=CC(=O)CC[C@]4(C)C3(F)[C@@H](O)C[C@@]21C (stereo partly specified)	–	·	·	·	·	·
CCOC(=O)C(C)Oc1cc(C)cc2oc(=O)c3c(c12)CCCC3 (stereo unspecified)	–	–	–	10.3µM	–	–
Cc1ccccc1-c1nc(CS(=O)CC(=O)N2CCC3(CC2)OCCO3)c(C)o1 (stereo unspecified)	–	–	–	13µM	–	–
CC12CCC3c4ccc(OC(=O)N(CCCl)CCCl)cc4CCC3C1CCC2O (stereo unspecified)	?	–	?	5.8µM	?	–
CC(=O)OC1CC[C@]2(C#N)[C@H]3CC[C@]4(C)[C@H](C5C=CC(=O)O5)CCC4(O)C3CCC2(O)C1 (stereo partly specified)	?	·	–	?	?	10µM
CC(C)OP(=O)(OC(C)C)C(NC(=O)c1ccccc1Br)C(N)=O (stereo unspecified)	–	–	–	–	–	–
CCC(C)C1NC(=O)C(NC(=O)C(CC(C)C)N(C)C(=O)C2CCCN2C(=O)C(C)O)C(C)OC(=O)C(Cc2ccc(OC)cc2)N(C)C(=O)C2CCCN2C(=O)C(CC(C)C)NC(=O)[C@H](C)C(=O)[C@H](C(C)C)OC(=O)CC1O (stereo partly specified)	0.013µM	?	–	8.2µM	0.16µM	–
COc1cccc(Nc2nc(C(N)Cc3ccc(F)cc3)cs2)n1 (stereo unspecified)	?	25.1µM	?	?	?	–
SMILES	ATXN viability	ATXN2 expr inh	TGFb inhibitor	KB-V1 MDR tox	KB-3-1 tox	HepG2 tox
CCCN(c1ccc(C(C)C)cc1)S(=O)(=O)c1ccc2c(c1)oc(=O)n2CC(=O)OCC	?	–	?	–	–	–
CCCCCCC(=O)c1c(O)n(-c2ccccc2OC)c(=O)[nH]c1=O (tested in a mixture with another compound)	–	–	–	?	–	–
O=c1[nH]c(=O)n(Cc2ccccc2Cl)c(O)c1/C=C1/C=CC=N1	–	–	–	–	23.1µM	–
Cc1c(N)nc([C@H](CC(N)=O)NC[C@@H](N)C(N)=O)nc1C(=O)N[C@H](C(=O)N[C@@H](C)[C@H](O)[C@@H](C)C(=O)N[C@@H](C(=O)NCCc1nc(-c2nc(C(=O)NCCC[S+](C)C)cs2)cs1)[C@@H](C)O)C(O[C@H]1O[C@H](CO)[C@H](O)[C@@H](O)[C@@H]1O[C@H]1O[C@H](CO)[C@@H](O)[C@H](OC(N)=O)[C@H]1O)c1cnc[nH]1 (stereo partly specified)	·	13.7µM	·	·	·	·
Clc1ccc(C[n+]2c(-c3ccccc3)cc(-c3ccccc3)cc2-c2ccccc2)cc1	10µM	?	?	–	10.3µM	–
COC(=O)C1=Nc2ccccc2/C1=C\c1c(O)n(-c2ccc(Br)cc2)c(=O)[nH]c1=O	–	–	–	–	–	–
COc1ccc2[nH]c(C)c(CCNCc3cccnc3)c2c1	–	–	–	–	–	–
Cc1ccc(NC(=O)C2CCN(C(=O)c3cnn(-c4ccccc4)c3-n3cccc3)CC2)cc1Cl	?	?	14µM	?	?	–
Cc1cc(C(C#N)c2ccc(Cl)cc2)c(Cl)cc1NC(=O)c1cc(I)cc(I)c1O (stereo unspecified)	?	?	?	–	–	–
O=c1[nH]c2ccccc2n1C1CCN(Cc2ccc(-c3nc4ccccc4nc3-c3ccccc3)cc2)CC1	?	–	·	23.1µM	?	·
COc1cccc(C(=O)C2CCCN(Cc3cccc(C)n3)C2)c1 (stereo unspecified)	?	·	?	–	–	–
O=C(O)c1ccccc1SCC(=O)N1c2ccccc2Sc2ccccc21	–	–	?	–	–	–
O=c1c2ccccc2nc(-c2ccoc2)n1-c1ccccc1Cl	?	–	–	16.4µM	?	–
CC(C)Oc1ccc(C(=O)Nc2ccc3c(c2)CCCN3C(=O)c2cccs2)cc1	?	?	–	?	6.51µM	–
CCOc1cc(CNCCc2c[nH]c3ccccc23)cc(Cl)c1OCC	?	?	?	?	?	–
CCN(CC)P(=O)(Nc1ccc([N+](=O)[O-])cc1)c1c(C)nn(CCC#N)c1NC(=O)c1ccc(Cl)cc1Cl (stereo unspecified)	–	–	?	–	–	–
CC1CCN2c3nc4ccccn4c(=O)c3CC3(C(=O)N(C)C(=O)N(C)C3=O)C2C1 (stereo unspecified)	–	–	–	7.31µM	–	–
